The list is not random: actives were taken first. Their share in the collection is about 5%.
CHT PAM: allosteric activators of human choline transporter CHT; Q9GZV3; CHT-expressing cells, membrane potential dye, choline EC20; stronger effect = higher value; LV-AA mutant CHT in HEK293 cells; B-score at 10 µM; hit rate 0.49% among 310,000; AID 488977;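 active = initial fluorescence not abnormally high and integrated response B-score, plate-corrected, over 3 SD above library mean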
AI-2 QS mod: modulates the Vibrio harveyi AI-2 quorum sensing system. Vibrio harveyi JMH597 AI-2 luminescence/OD600 ratio, 9 h; stronger effect = lower value; strain lacks LuxN and CqsS sensors; 0 = neutral-control median. activity change, % at 7.5 µM. hit rate 0.4% among 300,000; in the data active = activity change below about -75%, passing the limit was not always enough;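 note: luminescence divided by OD600 gain over 9 h not by final OD600 alone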
PREPL inhibitor: human PREPL enzyme inhibition; AID 2751; Q4J6C6; hit rate 0.68% among 320,000; inhibition, % at 5.96 µM; recombinant PREPL, fluorescence polarization activity-based probe; in the data active = inhibition above about 43%;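 note: 0% = enzyme with DMSO and 100% = wells lacking enzyme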
ALR inh: blocks human ALR sulfhydryl oxidase activity; purified ALR, DTT oxidation, H2O2 HRP-luminol luminescence; inhibition, % (test concentration not listed); hit rate 3.8% among 290,000; AID 485317;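 active = mean replicate inhibition above about 79%, with every replicate also reaching it, limit read from the data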
Target sequence (P55789 whole entry, looked up): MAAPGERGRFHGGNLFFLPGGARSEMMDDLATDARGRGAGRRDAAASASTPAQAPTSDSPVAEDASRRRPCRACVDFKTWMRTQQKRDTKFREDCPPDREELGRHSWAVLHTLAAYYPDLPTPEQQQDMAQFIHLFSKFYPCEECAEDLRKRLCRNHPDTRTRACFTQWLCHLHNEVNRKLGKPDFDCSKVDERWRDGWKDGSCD
CHT block: human CHT choline transport inhibition; B-score at 10 µM; hit rate 0.86% among 310,000; Q9GZV3; CHT-expressing cells, membrane potential dye, choline response; stronger effect = lower value;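 active = B-score over 3 SD under the library average, and starting fluorescence ratio not unusually high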;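 note: choline stimulus applied at its EC90 after an EC20 pre-addition; B-score computed on integrated fluorescence ratio after choline addition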
* = called active by the depositor; i = inactive; nt = no result given.

SMILES	CHT PAM	AI-2 QS mod	PREPL inhibitor	ALR inh	CHT block
COc1ccc(-c2oc3ccc(N4CCOCC4)cc3c2C#CC2(O)CCCCC2)cc1	i	8	22	-5	i
O=C(CSc1ccccc1F)NNC(=O)c1cncc(Br)c1	nt	nt	12	3	nt
Cc1ccc(Oc2ccc(C(=O)NC3CCSC3=O)cn2)cc1 (stereo not given)	i	16	6	99*	i
O=C(COc1ccccc1)Nc1nnc(-c2ccccc2)o1	i	-45	16	93*	i
Cc1cc(C)n(/N=C/c2ccccc2O)c(=O)c1	i	-2	14	-9	i
Cc1cc(SCNC(=O)c2ccccc2)ncn1	i	8	2	94*	i
CSc1nsc(SCC(=O)Nc2ccc(O)c(C(=O)O)c2)n1	i	24	16	82*	i
COc1ccc(CN(C)C(=O)c2oc3ccccc3c2CSC)cc1F	i	11	-5	-1	i
Cn1ccnc1SCC(=O)Nc1ccc2c(c1)COC2=O	i	6	5	99*	i
Cc1nonc1C(=O)N1CCCC(N2CCN(c3ccc(F)cc3)CC2)C1 (stereo not given)	i	22	nt	98*	i
CC(C(=O)OCC(=O)c1ccc(Br)cc1)N1C(=O)C2C3C=CC(C3)C2C1=O (stereo not given)	i	13	18	-23	i
Nc1n[nH]c(N)c1N=Nc1cccc(F)c1	i	19	22	nt	i
O=C(Nc1ccc(C2=NCCN2)cc1)c1ccc(C(=O)Nc2ccc(C3=NCCN3)cc2)c([N+](=O)[O-])c1	i	20	45*	-9	i
C=CCNC(=S)N/N=C(\C)c1cccc(OC)c1	i	12	-2	nt	i
COc1cccc(NC(=S)NNC(=O)Cn2nc([N+](=O)[O-])cc2C)c1	i	18	8	60	i
CCN(CC)S(=O)(=O)c1ccc(N=Nc2c(C)[nH]n(C(N)=S)c2=O)cc1	i	-3	-2	95*	i
COc1ccc(NC2CCCN(C(=O)c3ccc4[nH]c(C)c(C)c4c3)C2)cc1 (stereo not given)	i	-1	8	88*	i
CCn1nc(C)c(/C=N/NC(=O)c2ccc3c(c2)c(C)c(C)n3Cc2ccccc2)c1C	i	-7	9	3	i
CCN(CC)c1ccc(NC(=O)c2ccc(NC(=O)C3CCCO3)cc2)c(C)c1 (stereo not given)	i	nt	15	99*	i
CC(=O)Nc1ccc(C(=O)n2cnc3cc(C)c(C)cc32)cc1	i	12	0	99*	i
C[C@H](CO)N1C[C@H](C)[C@@H](CN(C)C(=O)Nc2ccccc2)Oc2ccc(NS(=O)(=O)c3cn(C)cn3)cc2C1=O	nt	nt	18	4	nt
Nc1cc(C(F)(F)F)ccc1NCCc1ccccn1	i	14	7	98*	i
O=C(O)C1C2C=CC(C2)C1C(=O)NCc1cccs1 (stereo not given)	i	9	-3	3	i
COC(=O)c1ccc(C2Nc3ccccc3NC3=C2C(=O)CC(C)(C)C3)cc1 (stereo not given)	i	18	-4	97*	i
CSc1nc(-c2ccco2)nn1C(=O)c1ccc(C)cc1	i	8	12	97*	i
SMILES	CHT PAM	AI-2 QS mod	PREPL inhibitor	ALR inh	CHT block
COC(=O)c1ccc2c(C)c(C(C)(C)O)[nH]c2c1	i	7	11	10	i
CCOC(=O)Cc1csc(NC(=O)CSc2nnc(-c3ccc(NS(=O)(=O)CC)cc3)o2)n1	i	19	-14	98*	i
NC(=O)C1CCN(C(=O)N2c3ccccc3Sc3ccccc32)CC1	i	11	1	80*	i
COc1cccc(C(=O)NNC(=O)c2cccnc2)c1	i	0	16	nt	i
COC(=O)c1ccccc1C(=O)N1CCCC(C(=O)c2ccc(OC)c(OC)c2)C1 (stereo not given)	i	29	2	-21	i
Oc1ccc(/C=N/N2CCN(Cc3ccccc3)CC2)cc1	i	28	21	82*	i
CC(C)NC(=O)N(C)C[C@@H]1Oc2c(NC(=O)Nc3ccccc3)cccc2C(=O)N([C@H](C)CO)C[C@H]1C	nt	nt	11	3	nt
CSc1cccc(NC(=O)c2ccco2)c1	i	6	-7	98*	i
Cc1cc(SCc2ccc(Cl)c(Cl)c2)nc(=O)[nH]1	i	28	4	0	i
C[C@@]12C(=O)N(Cc3ccc(F)cc3)CC(=O)N1[C@H]1c3cc(Cl)ccc3OC[C@@H]1[C@@H]2c1ccccc1	nt	nt	-14	5	nt
CN(c1nnc(N)s1)C1CCCCC1	i	1	9	99*	i
CCOc1ccccc1C(=O)NCC(=O)N1CCC(C)CC1	nt	nt	22	2	nt
CNc1nc(-c2ccc3c(c2)CCN3C(=O)c2ccccc2C)cs1	i	19	9	2	i

Screening data deposited in PubChem BioAssay by several laboratories.
